High-throughput results from PubChem.
Only some compounds are listed: those with a hit (about 3.6% of all), similar ones and a draw of the others.
AmpC inh detg: AmpC beta-lactamase inhibition with detergent present; P00811; AmpC hydrolysis of nitrocefin, absorbance 480 nm, 0.01% Triton; Potency, µM (top dose mostly 114 µM), inactives show at the top dose activity change, negative = inhibition, hits mostly inhibitors; 370,000 compounds, 0.041% hits;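 further: 0% = no-compound wells and -100% = no-enzyme wells; nearly all actives have a fitted effect of over 25% in size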
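AmpC (5.3 nM in the dispensed reagent) in 20 mM phosphate pH 7.0 with 0.01% (detergent screen) or 0.0001% Triton X-100 was preincubated with compounds for 15 min at room temperature. Nitrocefin was then added from an 800 uM solution, and hydrolysis was followed at 480 nm.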
AmpC no deterg: blocks E. coli AmpC beta-lactamase in detergent-free assay; AmpC nitrocefin hydrolysis, absorbance 480 nm, 0.0001% Triton; Potency, µM (highest dose often 57.1 µM), without a hit: at the highest dose activity change, negative = inhibition, most hits filed as inhibitors; 330,000 compounds, 0.52% hits;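 further: plate controls were no compound for no effect and no enzyme for full effect; nearly all actives have a fitted effect of over 20% in size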
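20 mM phosphate pH 7.0 + 0.01% (detergent screen) or 0.0001% Triton X-100; 5.3 nM AmpC reagent; cpd preinc 15 min RT; nitrocefin (800 uM stock) to start; A480 q20 s × 4 min; Activity was normalised to no-enzyme and no-compound control wells.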
FBPA Giardia inh: Giardia lamblia aldolase inhibition | A8B2U2 | Potency, µM (titrated, usually from 59.6 µM), inactives show at the highest dose activity, negative = inhibition, most hits filed as inhibitors | 290,000 compounds, 0.71% hits | AID 2451 | purified Giardia FBPA; further: nearly all actives have a fitted effect of over 55% in size
Target sequence (A8B2U2 whole entry, looked up): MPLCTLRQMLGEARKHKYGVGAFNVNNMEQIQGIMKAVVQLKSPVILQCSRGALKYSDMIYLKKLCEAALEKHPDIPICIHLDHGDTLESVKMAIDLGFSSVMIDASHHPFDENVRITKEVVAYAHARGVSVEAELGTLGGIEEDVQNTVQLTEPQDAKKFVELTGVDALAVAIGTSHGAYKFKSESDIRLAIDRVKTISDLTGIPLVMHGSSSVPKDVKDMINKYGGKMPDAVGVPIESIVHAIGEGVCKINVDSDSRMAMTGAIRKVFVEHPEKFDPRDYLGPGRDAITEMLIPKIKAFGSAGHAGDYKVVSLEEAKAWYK
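Giardia FBPA (40 nM reagent) was preincubated 10 min at RT with compound (up to 57.5 uM final), then substrate plus GAPDH/TPI/NAD/arsenate coupling system with diaphorase/resazurin was added; resorufin fluorescence (525/598 nm) was read after 20 min.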
Sm TGR block: S. mansoni TGR enzyme inhibition. Q962Y6. purified TGR, DTNB reduction, TNB absorbance 405 nm. Potency, µM (highest dose often 114 µM), inactives show at the top dose activity change, negative = inhibition, usual class: inhibitors. 360,000 compounds, 3% hits; further: nearly all actives have a fitted effect of over 60% in size
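First, TGR (20 nM dispensed) and NADPH were mixed with compound. Second, a 15 min room-temperature incubation followed. Third, further NADPH and then DTNB were added to start the reaction. Finally, TNB absorbance was monitored kinetically.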
Starred values were filed as active, the others as inactive; ? = inconclusive; nt = not tested or not shown; [ ] = remark or other dose. The call rests on the fitted dose curve; in most records, active means well fitted curve in the direction sought with a large enough effect; inconclusive means small, poorly fitted or top-dose-only effect, or another doubt; inactive means no such curve, though single readings can be large; an effect the other way counts as inactive or inconclusive. Unless noted, on the % scale 0 is the no-effect control and ±100 the full control effect; potency means the concentration at half of the fitted maximal effect.

SMILES | AmpC inh detg | AmpC no deterg | FBPA Giardia inh | Sm TGR block
Cc1cccc(NC(c2ccc(C)s2)c2ccc3ccc(C)nc3c2O)n1 (configuration not stated) | ? | -24% | 11% | 45µM*
COC(=O)c1c(NC(=O)COC(=O)c2ccccc2O)sc2c1CCCCC2 | ? | -23% | 4% | -10%
Brc1ccc(-c2ncc3ccccn23)cc1 | 0% | -28% | -10% | 28µM*
COc1cccc(NC(=O)C2Cc3ccccc3CN2C(=O)c2ccco2)c1 (configuration not stated) | -14% | 0% | -4% | 35µM*
CCOc1ccc(NC(=O)CN2C(=O)NC(CCc3ccccc3)C2=O)cc1OCC (configuration not stated) | nt | -1% | nt | nt
O=C(O)C1CC=CCC1C(=O)NNc1c(Cl)cc(Cl)cc1Cl (configuration not stated) | 6% | -14% | 20% | 9%
O=C(CCC(=O)N1CCSc2ccccc21)NCc1ccccc1Cl | 22% | nt | nt | 6%
O=C1/C(=C/c2ccco2)CCc2ccccc21 | -3% | -11% | -25% | ?
COc1cc(C=C2C(=O)NC(=O)NC2=O)ccc1OCc1ccc([N+](=O)[O-])cc1 | -10% | -52% | -21% | 25µM*
CCOc1cccc(C(=O)NC(=S)Nc2ccccc2)c1 | 2% | -29% | -9% | 40µM*
CCCCN1CC2([N+](=O)[O-])C=CC(=O)C([N+](=O)[O-])(C1)C2CC(=O)c1ccccc1 (configuration not stated) | ? | -29% | -23% | 22µM*
Cc1ccc(C(CC(=O)O)NC(=O)CN2C(=O)c3ccccc3C2=O)cc1 (configuration not stated) | -21% | -18% | -4% | -8%
CC(C)C(=O)N1N=C(c2ccc(NS(C)(=O)=O)cc2)CC1c1cccs1 (configuration not stated) | -4% | -56% | 7% | -16%
COc1ccc(CNC(=O)COC(=O)c2cccs2)cc1 | 1% | -19% | 4% | -4%
COc1ccc(NC2=Nc3cccc4cccc2c34)cc1 | -13% | -25% | -12% | -7%
O=C(NCc1ccco1)c1ccc([N+](=O)[O-])o1 | -4% | -17% | -16% | 28µM*
COc1cccc(C(=O)Nc2cccc(NC(=O)c3ccc(Cl)cc3Cl)c2)c1 | 6% | nt | nt | -2%
O=C(CN1CCN(CCN2C(=O)c3cccc4cccc(c34)C2=O)CC1)c1ccc(Cl)cc1 | -11% | 45% | 2% | 14µM*
S=c1ccss1 | nt | nt | -8% | nt
CCCCCCCNC(=O)C1(CC2CC(c3cccc(Br)c3)=NO2)CCNCC1 (configuration not stated) | ? | 169% | -6% | 25µM*
CCOC(=O)C1=C(C)N(c2ccccc2)C(=O)/C1=C\c1ccc(O)c(OC)c1 | 1% | -10% | 18µM* | 3.2µM*
O=C1CC(c2ccc(F)cc2)CC2=C1C(c1ccc([N+](=O)[O-])o1)Nc1ccccc1N2 (configuration not stated) | 4% | -27% | -9% | 16µM*
Cc1cccc(C(=O)N2CCNC(=O)C2CC(=O)Nc2ccc(F)cc2)c1 (configuration not stated) | 20% | nt | nt | 3%
CN(C)c1ccnc(Nc2ccc(O)cc2)c1C#N | ? | -11% | -13% | -9%
COc1ccc(/C=C2/C(=O)ON=C2c2ccccc2)cc1OC | -2% | -23% | -19% | ?
SMILES | AmpC inh detg | AmpC no deterg | FBPA Giardia inh | Sm TGR block
COc1ccc(CCNC(=O)c2ccc3nc(-c4ccco4)c(-c4ccco4)nc3c2)cc1OC | 5% | 77% | ? | 3.2µM*
COc1cc2c(cc1C1C(C#N)=C(N)OC3=C1C(=O)CC(C)(C)C3)OCO2 (configuration not stated) | -1% | -25% | -22% | 89µM*
CCCCCCC#Cc1cncc(C(=O)NNC(=O)Nc2cc(Cl)cc(Cl)c2)c1 | 5% | 16µM* | 8% | 18%
COC(=O)c1cccc(S(=O)(=O)N(Cc2ccco2)Cc2cc3cc(OC)ccc3[nH]c2=O)c1 | 6% | -2% | -8% | 28µM*
CCOc1ccc(N(C(C)C(=O)NC2CCCCCC2)S(C)(=O)=O)cc1 (configuration not stated) | 0% | 30% | 13% | -5%
COC(=O)CCC(=O)OC1(C)C(=O)C2=COC(c3ccc(OC)cc3)=CC2=C(Br)C1=O (configuration not stated) | -1% | -28% | ? | 7.9µM*
COc1ccc(N2CCN(C(=O)c3ccc4c(c3)NC(=O)C(CSCc3ccc(C)cc3)N4)CC2)cc1 (configuration not stated) | -5% | 1% | -14% | ?
O=C(O)c1ccc2c(c1)C(=O)/C(=C\c1ccco1)C2=O | 4% | -22% | ? | 7.1µM*
CN1CCN(C(=O)C2=C[C@H](c3csc4ccccc34)C[C@H](OCCCCO)O2)CC1 | -8% | 150% | -15% | 40µM*
O=[N+]([O-])c1cccc(C2=N[C@@H](Cc3ccccc3)CO2)c1 | nt | nt | 1%[89.2 µM] | nt
CCN1C(=O)/C(=c2\sc3nc(=O)c(Cc4ccccc4)nn3c2=O)c2ccccc21 | 2% | -13% | -11% | 3.5µM*
CC(C)C1N=C(c2ccc3c(c2)OCO3)CC(c2ccccc2O)N1 (configuration not stated) | -13% | -43% | -10% | -30%
COc1cc(/C=C2\C(=O)ON=C2c2ccccc2)cc(OC)c1OC | 0% | -34% | -6% | 8.9µM*
O=C(CN1CCCC1)Nc1ccc(OC(F)(F)F)cc1 | -7% | 14% | ? | 5%
O=C(Nc1nccs1)c1nc[nH]c1C(=O)N1CCN(c2ccccc2)CC1 | nt | -23% | nt | nt
Cc1ccc(OCCn2c(-c3ccc(Br)cc3)nc3ccccc3c2=O)cc1C | 7% | nt | nt | -4%
OCC1(Cc2ccccc2)CCCN(Cc2ccc(-c3ccco3)cc2)C1 (configuration not stated) | -1% | 14% | 1% | 35µM*
O=C(C1=C[C@H](c2ccc(C(F)(F)F)cc2)C[C@H](OCCCCO)O1)N1CCN(Cc2ccccc2)CC1 | -6% | 188% | -1% | 35µM*
CN=c1scc(-c2cccs2)n1/N=C/c1ccc(O)c(O)c1O | 4% | ? | ? | ?
CCc1ccc(NC(=O)CSc2nncn2-c2cccnc2)cc1 | -5% | 1% | 3% | -4%
O=Cc1ccc2noc(-c3ccc(Cl)cc3)c2c1 | 2% | -21% | -1% | 50µM*
Cc1c(/C(O)=C2/C(=O)C(=O)N(CCN(C)C)C2c2ccc(C(C)C)cc2)cnn1-c1ccccc1 (configuration not stated) | -2% | 82% | 8% | -6%
COCCCNC(=O)CS(=O)(=O)Cc1nc(-c2ccccc2C)oc1C | ? | 9% | 3% | 50µM*
NS(=O)(=O)c1ccc(CCNC(=O)c2ccccc2OCc2ccc(F)cc2)cc1 | ? | 11µM* | 6% | 5%
Clc1ccc(SCCOCCN2CCCCCC2)cc1 | ? | 18% | ? | -54%
O=C1c2ccccc2-c2onc3ccc(NCc4ccco4)c1c23 | -15% | ? | ? | 11µM*
O=C(N=Nc1c(O)[nH]c2ccccc12)c1cccs1 | 3% | -26% | -13% | -2%
